Results reported in the supplement of paper PMC10849652.
About 7,900 targets were measured; listed, in parts, are those with a hit and a random draw of the rest. About 0.6% of all pairs of compound and target were hits.

Legend:
Assay in all cases: log2 fold change, soluble protein after heating vs DMSO (PISA); higher = thermal stabilisation; K562 cells, 10 uM, 30 min; active = over 0.2 and 3.5 SD of the protein, either way, in both replicates (recomputed)
IRAK-1-4 Inhibitor I = compound: C1COCCN1CCN2C3=CC=CC=C3N=C2NC(=O)C4=CC(=CC=C4)[N+](=O)[O-] [IRAK-1-4 Inhibitor I]
Summary of the method: (§1)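 Soluble protein was quantified by TMTpro 16plex LC-MS/MS after channel sums were equalised. It was obtained as the supernatant after 21,000xg for 90 min from pooled aliquots of K562 cells (2×10^6 cells/mL, 10 μM compound, 30 min) heated for 3 min across 48°C-58°C and extracted in PBS with 0.5% NP-40 at 4°C. Thermal stability values are relative to control samples and come from duplicates. They are given as log2 fold changes.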

ibrutinib = compound: C=CC(=O)N1CCC[C@@H](n2nc(-c3ccc(Oc4ccccc4)cc3)c3c(N)ncnc32)C1 [ibrutinib]
Summary of the method: as §1

[1] = compound: CC(=O)c1cnc2ccc(-c3cc(Cl)c(O)c(Cl)c3)nc2c1N[C@H]1CC[C@H](CN(C)C)CC1
Summary of the method: as §1

ralimetinib = compound: CC(C)(C)Cn1c(N)nc2ccc(-c3[nH]c(C(C)(C)C)nc3-c3ccc(F)cc3)nc21 [ralimetinib]
Summary of the method: as §1

[2] = compound: CC(C)C1=C2N=C(C=C(N2N=C1)NCC3=CC=CC=C3)NCCCCCCN
Summary of the method: as §1

[3] = compound: CC(C)C[C@@H](C=O)NC(=O)[C@H](CC(C)C)NC(=O)[C@H](CC(C)C)NC(=O)OCc1ccccc1
Summary of the method: as §1

pinometostat = compound: CC(C)N(C[C@H]1O[C@@H](n2cnc3c(N)ncnc32)[C@H](O)[C@@H]1O)[C@H]1C[C@@H](CCc2nc3cc(C(C)(C)C)ccc3[nH]2)C1 [pinometostat]
Summary of the method: as §1

[4] = compound: CC1=C(C(CC(=O)N1)C2=CC=C(C=C2)C(F)(F)F)C(=O)NC3=C(C=C4C(=C3)C=NN4)F
Summary of the method: as §1

[5] = compound: CC1=C(C2=C(C=C1)C(=O)C3=CC=CC=C3N2CCCN)C
Summary of the method: as §1

[6] = compound: CC1=C(C=C(C=C1)NC(=O)C2=CC(=CC=C2)C(C)(C)C#N)NC3=CC4=C(C=C3)N=CN(C4=O)C
Summary of the method: as §1

[7] = compound: CC1=C(C=C(C=C1)NC(=O)C2=CC(=CC=C2)N(C)C)NC(=O)C3=CC=C(C=C3)O
Summary of the method: as §1

[8] = compound: CC1=NC(=CC=C1)C2=C(N=C(N2)C(C)(C)C)C3=CC4=NC=CN=C4C=C3
Summary of the method: as §1

vemurafenib = compound: CCCS(=O)(=O)Nc1ccc(F)c(C(=O)c2c[nH]c3ncc(-c4ccc(Cl)cc4)cc23)c1F [vemurafenib]
Summary of the method: as §1

[9] = compound: CCCc1cc(C)[nH]c(=O)c1CNC(=O)c1cc(-c2ccnc(N3CCN(C)CC3)c2)cc2c1cnn2C(C)C
Summary of the method: as §1

givinostat = compound: CCN(CC)Cc1ccc2cc(COC(=O)Nc3ccc(C(=O)NO)cc3)ccc2c1 [givinostat]
Summary of the method: as §1

barasertib = compound: CCN(CCCOc1ccc2c(Nc3cc(CC(=O)Nc4cccc(F)c4)[nH]n3)ncnc2c1)CCOP(=O)(O)O [barasertib]
Summary of the method: as §1

[10] = compound: CC(C)(O)CC(=O)NCCn1ccc2ncnc(Nc3ccc(Oc4cccc(C(F)(F)F)c4)c(Cl)c3)c21
Summary of the method: as §1

[11] = compound: CC1=CC=C(C=C1)SC2=C3C=C(SC3=CN=C2)C(=O)N
Summary of the method: as §1

Nexturastat A = compound: CCCCN(Cc1ccc(C(=O)NO)cc1)C(=O)Nc1ccccc1 [Nexturastat A]
Summary of the method: as §1

[12] = compound: CCCS(=O)(=O)Nc1ccc(F)c(C(=O)c2c[nH]c3ncc(Cl)cc23)c1F
Summary of the method: as §1

Measured: log2 fold change

SPAG9 isoform 4 (UniProt O60271)
inactive: IRAK-1-4 Inhibitor I -0.027 | ibrutinib 0.349 | [1] 0.14 | ralimetinib 0.191 | [2] -0.202 | [3] 0.049 | pinometostat 0.061 | [4] -0.003 | [5] -0.243 | [6] 0.184 | [7] -0.025 | [8] -0.038 | vemurafenib 0.174 | [9] 0.028 | givinostat 0.021 | barasertib 0.176

STARD7 (UniProt Q9NQZ5)
Chain of UniProt Q9NQZ5 (Q9NQZ5 whole entry, looked up): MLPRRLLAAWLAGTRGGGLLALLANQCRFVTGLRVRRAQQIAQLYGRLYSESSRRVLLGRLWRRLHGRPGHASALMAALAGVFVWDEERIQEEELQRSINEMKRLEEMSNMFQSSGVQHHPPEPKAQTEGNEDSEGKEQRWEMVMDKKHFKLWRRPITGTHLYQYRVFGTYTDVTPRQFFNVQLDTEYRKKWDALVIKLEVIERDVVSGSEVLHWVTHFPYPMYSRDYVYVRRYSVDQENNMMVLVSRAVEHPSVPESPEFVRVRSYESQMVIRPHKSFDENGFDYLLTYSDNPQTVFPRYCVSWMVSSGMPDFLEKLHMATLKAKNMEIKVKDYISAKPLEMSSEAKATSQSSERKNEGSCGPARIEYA
inactive: IRAK-1-4 Inhibitor I -0.012 | ibrutinib 0.055 | [1] -0.026 | ralimetinib -0.01 | [10] -0.051 | [2] -0.057 | [3] 0.028 | pinometostat -0.009 | [4] -0.019 | [5] -0.003 | [6] 0.061 | [7] 0.015 | [11] 0.004 | [8] -0.01 | Nexturastat A -0.053 | vemurafenib 0 | [12] -0.033 | [9] 0.024 | givinostat -0.029 | barasertib -0.008

TBP (UniProt P20226)
Chain of UniProt P20226 (P20226 whole entry, looked up): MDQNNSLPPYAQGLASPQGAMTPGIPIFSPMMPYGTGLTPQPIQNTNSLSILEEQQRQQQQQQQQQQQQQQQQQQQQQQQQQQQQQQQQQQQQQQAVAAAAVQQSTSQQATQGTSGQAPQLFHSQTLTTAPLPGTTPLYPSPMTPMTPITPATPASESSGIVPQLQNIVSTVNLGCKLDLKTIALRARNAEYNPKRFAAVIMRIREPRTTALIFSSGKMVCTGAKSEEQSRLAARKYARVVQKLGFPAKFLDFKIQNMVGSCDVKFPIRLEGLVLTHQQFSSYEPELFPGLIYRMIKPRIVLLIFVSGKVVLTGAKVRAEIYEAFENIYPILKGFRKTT
active: [5] 0.528
inactive: IRAK-1-4 Inhibitor I 0.018 | ibrutinib -0.029 | [1] 0.091 | ralimetinib -0.016 | [10] 0.036 | [3] -0.002 | pinometostat -0.019 | [4] -0.046 | [7] -0.04 | [11] -0.056 | [8] -0.071 | Nexturastat A 0.163 | vemurafenib 0.02 | [12] -0.026 | [9] -0.154 | barasertib -0.067

SLC39A11 (UniProt Q8N1S5)
Chain of UniProt Q8N1S5 (Q8N1S5 whole entry, looked up): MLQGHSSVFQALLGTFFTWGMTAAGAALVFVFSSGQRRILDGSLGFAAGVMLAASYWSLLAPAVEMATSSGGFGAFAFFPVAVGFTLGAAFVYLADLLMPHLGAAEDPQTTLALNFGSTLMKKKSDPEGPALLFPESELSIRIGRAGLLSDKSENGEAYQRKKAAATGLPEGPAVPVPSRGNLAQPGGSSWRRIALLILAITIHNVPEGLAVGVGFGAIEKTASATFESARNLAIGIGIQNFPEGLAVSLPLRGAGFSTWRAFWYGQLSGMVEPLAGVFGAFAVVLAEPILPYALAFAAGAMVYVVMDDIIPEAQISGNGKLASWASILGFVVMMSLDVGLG
inactive: IRAK-1-4 Inhibitor I 0.092 | ibrutinib 0.066 | [1] 0.051 | ralimetinib 0.012 | [2] -0.117 | [3] -0.051 | pinometostat -0.085 | [4] -0.024 | [5] 0.07 | [6] 0.046 | [7] 0.372 | [11] -0.057 | [8] 0.045 | vemurafenib 0.055 | [12] -0.026 | [9] -0.009 | givinostat 0.074 | barasertib -0.002

SREBF1 isoform 4 (UniProt P36956)
active: [9] -0.932
inactive: IRAK-1-4 Inhibitor I 0.008 | ibrutinib 0.025 | [10] -0.404 | [2] -0.077 | pinometostat -0.088 | [8] 0.035 | Nexturastat A 0.063 | givinostat 0.051 | barasertib -0.071

SUN1 isoform 9 (UniProt O94901)
Chain of UniProt O94901 (O94901 whole entry, looked up): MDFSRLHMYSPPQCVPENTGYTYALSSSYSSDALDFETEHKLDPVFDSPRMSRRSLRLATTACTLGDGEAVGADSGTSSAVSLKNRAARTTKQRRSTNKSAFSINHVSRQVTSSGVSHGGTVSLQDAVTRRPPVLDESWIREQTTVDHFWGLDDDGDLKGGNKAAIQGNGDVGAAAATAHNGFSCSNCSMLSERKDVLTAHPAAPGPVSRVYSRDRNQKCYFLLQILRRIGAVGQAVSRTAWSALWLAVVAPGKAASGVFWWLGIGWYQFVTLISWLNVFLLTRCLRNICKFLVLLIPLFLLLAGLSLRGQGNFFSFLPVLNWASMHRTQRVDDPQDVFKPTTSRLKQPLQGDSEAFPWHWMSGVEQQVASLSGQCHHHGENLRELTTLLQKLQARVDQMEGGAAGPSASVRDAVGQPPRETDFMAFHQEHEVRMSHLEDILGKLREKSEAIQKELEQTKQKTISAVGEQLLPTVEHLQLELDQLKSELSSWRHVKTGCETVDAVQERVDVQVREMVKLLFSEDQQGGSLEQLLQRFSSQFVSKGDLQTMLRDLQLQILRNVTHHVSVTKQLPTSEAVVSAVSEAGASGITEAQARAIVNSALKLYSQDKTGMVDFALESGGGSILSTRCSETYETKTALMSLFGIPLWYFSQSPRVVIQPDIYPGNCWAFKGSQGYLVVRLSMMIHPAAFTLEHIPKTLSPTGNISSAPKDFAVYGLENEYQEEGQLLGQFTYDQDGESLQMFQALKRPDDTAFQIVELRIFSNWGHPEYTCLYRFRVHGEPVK
inactive: IRAK-1-4 Inhibitor I -0.028 | [1] -0.114 | ralimetinib 0.067 | [10] 0.115 | [2] -0.149 | [3] 0.042 | pinometostat 0.128 | [4] 0.127 | [5] -0.05 | [6] -0.164 | [7] 0.047 | [11] 0.029 | [8] 0.04 | Nexturastat A 0.11 | vemurafenib -0.21 | [12] -0.005 | [9] 0.037 | givinostat 0.078

SSBP4 (UniProt U3KPY3)
inactive: vemurafenib -0.095 | [9] -0.028

SLC35F6 (UniProt Q8N357)
Chain of UniProt Q8N357 (Q8N357 whole entry, looked up): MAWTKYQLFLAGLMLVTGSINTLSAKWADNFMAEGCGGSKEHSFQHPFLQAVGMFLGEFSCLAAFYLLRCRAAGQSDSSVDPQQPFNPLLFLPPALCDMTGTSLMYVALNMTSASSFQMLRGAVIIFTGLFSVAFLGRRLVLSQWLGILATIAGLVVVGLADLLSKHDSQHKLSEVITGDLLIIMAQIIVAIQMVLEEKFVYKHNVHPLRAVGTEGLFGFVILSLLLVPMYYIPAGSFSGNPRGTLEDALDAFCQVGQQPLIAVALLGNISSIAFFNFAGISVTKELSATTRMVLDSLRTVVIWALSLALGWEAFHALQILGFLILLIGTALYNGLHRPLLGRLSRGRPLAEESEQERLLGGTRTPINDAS
inactive: ibrutinib -0.002 | [1] -0.016 | ralimetinib -0.18 | [10] 0.061 | [2] -0.22 | [3] 0.319 | [4] -0.177 | [5] 0.078 | [6] -0.041 | [7] -0.166 | [11] 0.001 | Nexturastat A -0.065 | vemurafenib -0.168 | [12] -0.055 | [9] -0.066 | givinostat 0.129 | barasertib 0.045

TATDN2 (UniProt Q93075)
inactive: IRAK-1-4 Inhibitor I -0.006 | ibrutinib 0.072 | [10] 0.102 | [2] 0.058 | pinometostat 0.047 | [4] -0.023 | [5] -0.218 | [6] -0.256 | [11] 0.048 | [8] -0.07 | Nexturastat A 0.092 | vemurafenib 0.168 | [12] 0.019 | givinostat -0.004 | barasertib 0.126
active: [1] -0.402

SLC39A1 (UniProt Q9NY26)
active: [2] -1.06
inactive: givinostat -0.157

SLC35B1 isoform 2 (UniProt P78383)
inactive: IRAK-1-4 Inhibitor I -0.067 | ibrutinib 0.09 | ralimetinib -0.184 | [10] -0.217 | [2] -0.04 | [3] 0.038 | pinometostat 0.065 | [4] -0.086 | [5] 0.011 | [6] 0.165 | [7] -0.109 | [8] 0.054 | Nexturastat A 0.072 | vemurafenib 0.267 | [9] -0.221 | givinostat 0.069 | barasertib -0.055

TAF6L (UniProt Q9Y6J9)
inactive: [1] 0.054 | ralimetinib -0.092 | [2] 0.023 | [3] 0.122 | [4] 0.118 | [5] -0.03 | [6] -0.042 | [7] 0.114 | [11] -0.055 | [12] -0.059 | [9] 0.091 | givinostat 0.075

TCOF1 isoform 3 (UniProt Q13428)
inactive: ralimetinib 0.522 | [10] -0.095 | [2] -0.01 | [3] 0.176 | [5] -0.642 | [6] -0.051 | [7] 0.262 | Nexturastat A -0.429 | givinostat 0.047

SPIN4 (UniProt Q56A73)
Chain of UniProt Q56A73 (Q56A73 whole entry, looked up): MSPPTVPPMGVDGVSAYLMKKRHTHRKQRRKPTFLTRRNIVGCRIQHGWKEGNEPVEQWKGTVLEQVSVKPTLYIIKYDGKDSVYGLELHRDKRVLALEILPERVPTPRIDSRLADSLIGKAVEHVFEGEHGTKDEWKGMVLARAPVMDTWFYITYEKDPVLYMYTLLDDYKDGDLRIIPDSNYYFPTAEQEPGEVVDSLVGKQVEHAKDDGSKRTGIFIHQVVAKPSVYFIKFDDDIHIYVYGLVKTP
inactive: IRAK-1-4 Inhibitor I 0.07 | [2] -0.079 | pinometostat 0.051 | [8] -0.601 | givinostat -0.245

SP2 (UniProt Q02086)
Chain of UniProt Q02086 (Q02086 whole entry, looked up): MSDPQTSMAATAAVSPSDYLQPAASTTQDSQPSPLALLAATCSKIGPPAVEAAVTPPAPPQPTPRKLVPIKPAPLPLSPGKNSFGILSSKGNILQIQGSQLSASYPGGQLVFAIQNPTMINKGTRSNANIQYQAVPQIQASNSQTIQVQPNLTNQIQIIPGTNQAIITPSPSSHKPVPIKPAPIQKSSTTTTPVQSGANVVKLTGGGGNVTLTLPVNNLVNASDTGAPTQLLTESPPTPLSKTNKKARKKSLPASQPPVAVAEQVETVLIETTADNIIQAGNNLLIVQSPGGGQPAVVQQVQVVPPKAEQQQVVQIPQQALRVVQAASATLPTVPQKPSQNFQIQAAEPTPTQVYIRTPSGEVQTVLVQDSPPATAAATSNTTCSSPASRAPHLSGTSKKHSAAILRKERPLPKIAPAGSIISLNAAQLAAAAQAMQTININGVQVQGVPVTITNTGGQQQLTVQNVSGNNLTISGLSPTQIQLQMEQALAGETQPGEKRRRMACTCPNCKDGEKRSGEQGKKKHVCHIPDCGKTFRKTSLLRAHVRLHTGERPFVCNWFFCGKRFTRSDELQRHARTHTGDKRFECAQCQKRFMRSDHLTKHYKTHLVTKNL
inactive: IRAK-1-4 Inhibitor I -0.126 | [1] -0.472 | pinometostat 0.212 | [6] -0.032 | [8] -0.122

TAOK2 (UniProt Q9UL54)
Chain of UniProt Q9UL54 (Q9UL54 whole entry, looked up): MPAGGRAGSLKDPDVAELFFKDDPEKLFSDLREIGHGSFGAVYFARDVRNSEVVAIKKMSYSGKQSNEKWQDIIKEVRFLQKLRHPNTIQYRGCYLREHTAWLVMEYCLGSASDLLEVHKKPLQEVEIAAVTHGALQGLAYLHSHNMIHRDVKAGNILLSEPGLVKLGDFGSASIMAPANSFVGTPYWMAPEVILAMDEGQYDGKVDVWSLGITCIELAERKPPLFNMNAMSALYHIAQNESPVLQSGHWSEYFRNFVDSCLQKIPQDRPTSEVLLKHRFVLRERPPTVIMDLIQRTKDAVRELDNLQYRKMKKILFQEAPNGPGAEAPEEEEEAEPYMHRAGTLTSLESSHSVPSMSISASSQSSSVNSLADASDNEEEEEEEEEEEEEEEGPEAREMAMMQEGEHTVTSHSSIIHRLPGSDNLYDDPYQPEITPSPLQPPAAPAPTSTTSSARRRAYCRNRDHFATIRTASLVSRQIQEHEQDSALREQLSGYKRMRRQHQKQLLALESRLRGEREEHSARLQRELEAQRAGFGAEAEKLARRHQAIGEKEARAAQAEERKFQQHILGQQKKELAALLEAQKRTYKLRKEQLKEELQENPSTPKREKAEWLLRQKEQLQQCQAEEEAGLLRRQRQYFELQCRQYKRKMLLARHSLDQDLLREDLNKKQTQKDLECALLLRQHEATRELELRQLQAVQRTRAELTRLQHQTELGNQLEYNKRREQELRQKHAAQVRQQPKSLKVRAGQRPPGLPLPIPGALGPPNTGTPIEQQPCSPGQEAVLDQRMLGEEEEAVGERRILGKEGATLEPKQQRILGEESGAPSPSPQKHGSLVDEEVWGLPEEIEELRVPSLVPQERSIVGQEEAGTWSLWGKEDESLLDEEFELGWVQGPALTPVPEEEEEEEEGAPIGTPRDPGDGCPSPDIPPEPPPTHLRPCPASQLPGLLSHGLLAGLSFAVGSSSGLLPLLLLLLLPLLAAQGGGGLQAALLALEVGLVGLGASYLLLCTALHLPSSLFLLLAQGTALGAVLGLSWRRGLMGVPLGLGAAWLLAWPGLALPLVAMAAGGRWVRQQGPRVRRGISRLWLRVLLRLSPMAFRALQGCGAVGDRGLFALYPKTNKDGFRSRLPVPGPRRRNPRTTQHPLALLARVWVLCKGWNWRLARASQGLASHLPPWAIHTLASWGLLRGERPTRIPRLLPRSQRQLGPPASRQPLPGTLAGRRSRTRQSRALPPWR
active: Nexturastat A 0.487
inactive: IRAK-1-4 Inhibitor I -0.132 | ralimetinib 0.09 | [10] -0.041 | [2] 0.083 | [3] 0.001 | pinometostat 0.031 | [4] -0.044 | [5] 0.127 | [7] 0.024 | [11] 0.062 | [8] 0.08 | [12] 0.051 | [9] 0.007 | givinostat -0.363

SRC isoform 2 (UniProt P12931)
inactive: IRAK-1-4 Inhibitor I -0.018 | [1] -0.251 | ralimetinib -0.136 | [10] -0.22 | [2] 0.159 | [3] 0.05 | pinometostat 0.087 | [4] 0.067 | [5] 0.02 | [6] -0.006 | [7] 0.022 | [11] -0.016 | [8] -0.06 | Nexturastat A -0.075 | vemurafenib 0.068 | [12] 0.069 | [9] -0.06 | givinostat -0.091 | barasertib -0.01

SLC9A6 isoform 3 (UniProt Q92581)
Chain of UniProt Q92581 (Q92581 whole entry, looked up): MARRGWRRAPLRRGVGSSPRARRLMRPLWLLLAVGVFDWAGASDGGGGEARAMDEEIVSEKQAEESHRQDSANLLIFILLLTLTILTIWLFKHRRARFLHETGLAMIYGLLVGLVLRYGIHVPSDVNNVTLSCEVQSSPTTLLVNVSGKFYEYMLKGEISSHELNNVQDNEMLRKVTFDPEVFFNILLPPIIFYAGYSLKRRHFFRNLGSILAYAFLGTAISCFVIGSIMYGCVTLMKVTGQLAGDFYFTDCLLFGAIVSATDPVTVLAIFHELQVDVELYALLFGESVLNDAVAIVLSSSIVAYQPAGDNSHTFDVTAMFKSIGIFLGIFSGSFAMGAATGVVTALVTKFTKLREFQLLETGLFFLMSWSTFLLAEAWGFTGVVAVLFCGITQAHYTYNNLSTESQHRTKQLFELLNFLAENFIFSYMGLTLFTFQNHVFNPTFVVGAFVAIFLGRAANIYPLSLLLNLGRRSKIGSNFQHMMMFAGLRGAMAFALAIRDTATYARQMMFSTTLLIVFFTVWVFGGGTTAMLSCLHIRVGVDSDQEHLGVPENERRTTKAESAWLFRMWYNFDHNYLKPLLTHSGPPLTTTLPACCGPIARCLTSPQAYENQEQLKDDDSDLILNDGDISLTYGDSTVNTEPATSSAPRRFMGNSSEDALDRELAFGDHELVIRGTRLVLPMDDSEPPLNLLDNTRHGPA
inactive: ibrutinib -0.012 | [1] 0.004 | [2] 0.051 | [5] 0.075 | [11] -0.152 | [12] -0.152 | givinostat -0.021 | barasertib 0.109

STK11IP (UniProt Q8N1F8)
inactive: IRAK-1-4 Inhibitor I -0.248 | ibrutinib 0.027 | [1] -0.02 | [10] -0.131 | pinometostat 0.168 | [4] 0.1 | [5] -0.183 | [6] 0.095 | [11] 0.038 | [8] -0.071 | Nexturastat A 0.118 | vemurafenib -0.159 | [12] 0.061 | [9] 0.063 | givinostat -0.017 | barasertib 0.008
active: [2] -0.932
